# Measured values as given in PubChem BioAssay (EPA / NIEHS).
# Activity calls are given as the source filed them. How the source made its calls: active means hit-call score of the fitted dose curve at least 0.9, where 1 is the maximum; inconclusive means response in the unintended direction; inactive means score below 0.9.
# Test: LTEA_HepaRG_LDH_cytotoxicity: Cytotoxicity Assessment in the Life Technologies and Expression Analysis (LTEA) Assay (AID 2283563)
# Description: LTEA_HepaRG is a cell based, multiplexed-readout assay that uses HepaRG, a human liver cell line, with measurements taken at 48 hours after chemical dosing on a 96-well plate.LTEA_HepaRG_LDH_cytotoxicity is one of 102 assay component(s) measured in the LTEA HepaRG cell culture assay. It is a marker of cell viability / cytotoxicity.Data from the assay component LTEA_HepaRG_LDH_cytotoxicity was analyzed into 1 endpoint. This assay endpoint, LTEA_HepaRG_LDH_cytotoxicity, was analyzed in the positive fitting direction relative to DMSO as the negative control and baseline of activity. Using a type of inducible reporter, measures of mRNA induction for loss-of-signal activity can be used to understand cell death. To generalize the intended target to other relatable targets, this assay endpoint is annotated to the cell cycle intended target family, where the subfamily is proliferation.
# A total of 1060 chemcials from the ToxCast library were tested in eight-point concentration-response experiments. Cell culture and cytotoxicity assays were conducted at Thermo Fisher Scientific's Custom Services facility (Madison, WI). A single lot of human HepaRG cells (Thermo Fisher Scientific, Frederick, MD) was used for the cell culture experiments. 96-well format collagen type I coated plates of human HepaRG cells were prepared using established methods. Briefly, cryopreserved HepaRG cells were thawed, plated at a density of approximately 100,000 cells/well in HepaRG Thaw, Plate, and General Purpose media (HPRG770, Thermo Fisher Scientific), and incubated for 48 hours. 0.5% DMSO was selected as vehicle control to balance the requisite need of DMSO in HepaRG cultures to maintain differentiation (for example, baseline metabolism, proportions of hepatocytes vs. cholangiocytes), while enabling further hepatic receptor pathway activation (for example, PXR and CAR) in response to chemical exposure. 48 hours after plating, the culture medium was replaced with HepaRG Serum-Free Incudtion Media. Cells were exposed to each test chemical in duplicate and maintained in CO2 incubators for another 48 hours. Chemical plates were thawed to room temperature and 200x concentrations of treatment groups were prepared. 8-point conentration-reponse curves were made with the highest exposure at 100 uM, followed by half-log dilutions, all in 0.5% DMSO. Each test plate contained variouse controls, induction positive controls (1mM phenobarbital), cytotoxicity positive controls ([…] aflatoxin B1), vehicle controls (0.5% DMSO), and total lysis controls (0.5% DMSO). Cell morphology images were taken using an Essen IncuCyte FLR automated microscope, with six 96-well plates imaged in about 24 minutes. Images were captured and exported and JPEG files. Spent culture media was transfered to black-well plates for the LDH assay, and remaining media was sorted at -80 C for later use. Cells were treated with RLT buffer and frozen until shipped for gene expression analysis. Total RNA was isolated from the cell suspension in 75 uL of Buffer RLT (Qiagen, Germantown, MD 20874) by Quintiles/Expression Analysis (Durham, NC) using a custom isolation procedure. Total RNA from each plate well was transferred to a preamplification plate. Fluidigm's 96.96 Dynamic ArrayTM (Fluidigm, Amsterdam, the Netherlands) technology was used for gene expression analyses by quantitative reverse transcription polymerase chain reaction (qRT-PCR, performed by Quintiles/Expression Analysis, Durham, NC)89. Standard TaqManTM Assays (Applied Biosystems/ThermoFisher Scientific, Foster City, CA) were used to assess the expression of 93 genes selected based on their selectivity and sensitivity to important hepatic receptors known to be modulated by environmental chemicals; importance in human hepatocyte functionality; and hepatotoxicity. […]
Structure (SMILES),outcome,AC50
O=C(O)C(Cl)(Cl)Cl,inactive,
CC(C)(OO)c1ccccc1,inactive,
Oc1cccc2cccnc12,inactive,
ClCC(Cl)CCl,inactive,
O=C(Nc1ccc2[nH]ccc2c1)c1cc2cc(F)ccc2n1Cc1cccc(F)c1,,38.3 µM (active)
NC(=O)O,inactive,
O=C1C2(Cl)C3(Cl)C4(Cl)C(Cl)(Cl)C5(Cl)C3(Cl)C1(Cl)C5(Cl)C24Cl (stereo unspecified),,72.1 µM (active)
CCOP(=S)(OCC)SCSP(=S)(OCC)OCC,inactive,
CC(C)(c1ccccc1)c1ccc(O)c(C(C)(C)c2ccccc2)c1,,72.2 µM (active)
O=c1[nH]c(=O)[nH]c(=O)[nH]1,inactive,
CCC(=O)C(CC(C)N(C)C)(c1ccccc1)c1ccccc1 (stereo unspecified),inactive,
CC(=O)[O][Hg][c]1ccccc1,,0.688 µM (active)
CCC(C)(C)c1ccc(O)c(C(C)(C)CC)c1,inactive,
O=C(O)C(F)(F)C(F)(F)C(F)(F)C(F)(F)C(F)(F)C(F)(F)C(F)(F)C(F)(F)C(F)(F)C(F)(F)F,inactive,
O=[N+]([O-])c1ccc(O)c([N+](=O)[O-])c1,,88.5 µM (active)
C=C(C)C(=O)[O][Sn]([CH2]CCC)([CH2]CCC)[CH2]CCC,,4.2 µM (active)

Structure (SMILES),outcome,AC50
CCCCCCCCc1ccc(O)cc1,inactive,
ClC1(Cl)C2(Cl)C3(Cl)C4(Cl)C(Cl)(Cl)C5(Cl)C3(Cl)C1(Cl)C5(Cl)C24Cl (stereo unspecified),inactive,
Cn1sc(Cl)cc1=O,inactive,
CC12CC1(C)C(=O)N(c1cc(Cl)cc(Cl)c1)C2=O (stereo unspecified),inactive,
C[C@]12CCC(=O)C[C@@H]1CC[C@@H]1[C@@H]2CC[C@]2(C)[C@@H](O)CC[C@@H]12,inactive,
CN(C)N=O,inactive,
CCOP(=S)(OCC)Oc1nc(Cl)c(Cl)cc1Cl,inactive,
C=CC(=O)OCCCCCC(C)C,inactive,
C[C@@H]1C[C@@H]([C@H](O)CC2CC(=O)NC(=O)C2)C(=O)[C@@H](C)C1,,45.1 µM (active)
CC(C)(C)CC(C)(C)c1ccc(O)cc1,,77 µM (active)
COc1cc(-c2ccc(N)c(OC)c2)ccc1N,inactive,
O=C(O)C(F)(F)C(F)(F)C(F)(F)C(F)(F)C(F)(F)C(F)(F)F,inactive,
Cc1ccccc1N,inactive,
CC(C)(C)c1cc(O)ccc1O,inactive,
CCN1CCC2(CC1)COc1cc3c(cc12)N(C(=O)c1ccc(-c2ccc(-c4nnc(C)o4)cc2C)cc1)CC3,,24.6 µM (active)
